# Reference: PubChem BioAssay (EPA / NIEHS)
# Values joined by “and” are separate entries in the source; they are usually repeats but may differ in a detail not shown here. Equal entries are not always repeated. The source holds several records for some structures; these can differ, active in one and inactive in another. Active and inactive are the calls of the source. The calls were made as follows: active = hit-call score of the fitted dose curve at least 0.9, where 1 is the maximum; inactive = score below 0.9.
# Key:
# [1] = biological target: CCAAT/enhancer-binding protein beta (Homo sapiens) (UniProt P17676); test: ATG_C_EBP_CIS: Attagene CIS-FACTORIAL HepG2 Assay for human CCAAT/Enhancer Binding Protein (C/EBP) beta (AID 2282927); settings: HepG2 Attagene cis-factorial transcription factor reporter; actives raise or lower the signal
# Sequence of CCAAT/enhancer-binding protein beta (Homo sapiens) (P17676 whole entry, looked up, the tested form may be a part): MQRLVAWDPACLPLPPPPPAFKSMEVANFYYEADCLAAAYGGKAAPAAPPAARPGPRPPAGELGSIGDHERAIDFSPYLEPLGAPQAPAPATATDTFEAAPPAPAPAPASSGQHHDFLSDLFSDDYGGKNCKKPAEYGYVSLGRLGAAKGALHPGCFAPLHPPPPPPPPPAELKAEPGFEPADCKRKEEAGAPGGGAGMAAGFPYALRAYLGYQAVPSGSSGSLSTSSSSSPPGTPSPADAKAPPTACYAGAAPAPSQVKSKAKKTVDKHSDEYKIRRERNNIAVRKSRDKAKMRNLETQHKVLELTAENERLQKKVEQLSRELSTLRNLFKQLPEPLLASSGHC
# Method in brief: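 Endogenous C/EBPb-driven reporter transcripts measured in transfected human HepG2 cells at 24 h via RT-PCR and capillary electrophoresis of labelled fragments. Activity fitted in both directions relative to DMSO baseline.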
# [2] = ATG_CMV_CIS: Attagene CIS-FACTORIAL HepG2 Assay for human CMV (Internal Marker) (AID 2282928); settings: HepG2 CMV promoter reporter, transcription factor profiling; actives raise or lower the signal;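 also: endpoint acts as a background internal control marker rather than a target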
# Method in brief: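 After transient transfection of HepG2 with reporter transcription units driven by cis-regulatory promoters, cells receive test chemical for 24 h. Labeled reporter amplicons, digested with HpaI, are sized and quantified by capillary electrophoresis against DMSO.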
# [3] = ATG_DR4_LXR_CIS: Attagene CIS-FACTORIAL HepG2 Assay for human Liver X Receptor (LXR), DR4 submotif (AID 2282929); settings: HepG2 Attagene DR4 cis-reporter, mRNA transcription; actives raise or lower the signal
# Method in brief: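 HepG2, transient MRTU transfection, cis-element (DR4) promoter; 24 h compound exposure; total RNA → oligo(dT) RT → PCR → 6-FAM primer extension → HpaI cut → CE. Gain/loss vs DMSO, bidirectional fit.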
# [4] = biological target: Aryl hydrocarbon receptor (Homo sapiens) (UniProt P35869); test: ATG_Ahr_CIS: Attagene CIS-FACTORIAL HepG2 Assay for human Aryl Hydrocarbon Receptor (Ahr) (AID 2282930); settings: HepG2 AhR cis-factorial reporter transcription; actives raise or lower the signal
# Sequence of Aryl hydrocarbon receptor (Homo sapiens) (P35869 whole entry, looked up): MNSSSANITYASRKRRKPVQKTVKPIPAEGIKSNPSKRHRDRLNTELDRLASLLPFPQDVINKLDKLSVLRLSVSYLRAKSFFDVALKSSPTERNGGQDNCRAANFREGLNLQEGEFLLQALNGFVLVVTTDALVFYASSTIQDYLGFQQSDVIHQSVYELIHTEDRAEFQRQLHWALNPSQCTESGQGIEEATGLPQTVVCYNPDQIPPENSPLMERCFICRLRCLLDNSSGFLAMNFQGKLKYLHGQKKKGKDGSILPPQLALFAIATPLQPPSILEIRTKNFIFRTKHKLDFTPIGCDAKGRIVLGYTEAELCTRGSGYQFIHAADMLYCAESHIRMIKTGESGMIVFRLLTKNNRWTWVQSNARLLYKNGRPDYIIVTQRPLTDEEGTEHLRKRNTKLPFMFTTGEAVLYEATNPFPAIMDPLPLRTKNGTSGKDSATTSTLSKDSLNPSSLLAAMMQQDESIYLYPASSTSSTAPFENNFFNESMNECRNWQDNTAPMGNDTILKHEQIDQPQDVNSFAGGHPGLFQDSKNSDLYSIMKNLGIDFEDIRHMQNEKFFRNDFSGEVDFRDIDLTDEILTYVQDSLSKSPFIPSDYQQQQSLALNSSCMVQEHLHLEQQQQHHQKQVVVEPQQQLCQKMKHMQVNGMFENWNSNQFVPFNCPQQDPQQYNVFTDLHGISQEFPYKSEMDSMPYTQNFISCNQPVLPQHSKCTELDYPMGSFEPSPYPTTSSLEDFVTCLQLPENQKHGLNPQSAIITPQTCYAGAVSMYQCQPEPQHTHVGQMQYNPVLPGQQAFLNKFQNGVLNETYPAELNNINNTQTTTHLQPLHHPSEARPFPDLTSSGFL
# Method in brief: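 Reporter mRNA levels, quantified by RT-PCR and fluorescent capillary electrophoresis, reflect endogenous AhR transcriptional activity in HepG2 cells carrying transfected cis-promoter reporter constructs. Readout at 24 h post-dose; gain or loss fitted against DMSO baseline.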
# [5] = ATG_AP_1_CIS: Attagene CIS-FACTORIAL HepG2 Assay for human Activator Protein 1 (AP-1) (AID 2282931); settings: HepG2 Attagene cis-factorial AP-1 reporter mRNA; actives raise or lower the signal
# Method in brief: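 Transient MRTU transfection of HepG2 → 24 h chemical treatment → RNA isolation, RT-PCR, 6-FAM labelling, HpaI digest → capillary electrophoresis. Fit: bidirectional, DMSO negative control.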
# [6] = ATG_AP_2_CIS: Attagene CIS-FACTORIAL HepG2 Assay for human Activator Protein 2 (AP-2) (AID 2282932); settings: HepG2 AP-2 cis-reporter, Attagene transcription factor profiling; actives raise or lower the signal
# Method in brief: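 Step one: transient transfection of HepG2 with reporter transcription units. Step two: 24 h chemical exposure. Step three: RNA extraction, RT-PCR, labelled fragment analysis by capillary electrophoresis; DMSO serves as baseline.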
# [7] = ATG_BRE_CIS: Attagene CIS-FACTORIAL HepG2 Assay for human Bone Morphogenetic Protein (BMP) Response Element (BRE) (AID 2282933); settings: HepG2 BMP response element reporter, Attagene transcription factor profiling; actives raise or lower the signal
# Method in brief: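 Transient MRTU transfection of human HepG2 liver cells; 24 h compound treatment; total RNA isolated, reverse-transcribed, PCR-amplified, 6-FAM labelled, HpaI-cut, capillary electrophoresis. DMSO = negative control/baseline, bidirectional fit.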
# [8] = biological target: Retinoic acid receptor alpha (Homo sapiens) (UniProt P10276); test: ATG_DR5_RAR_CIS: Attagene CIS-FACTORIAL HepG2 Assay for human Retinoic Acid Receptor Alpha (RARE), DR5 submotif (AID 2282934); settings: HepG2 Attagene cis-factorial RARE DR5 reporter, mRNA; actives raise or lower the signal
# Sequence of Retinoic acid receptor alpha (Homo sapiens) (P10276 whole entry, looked up): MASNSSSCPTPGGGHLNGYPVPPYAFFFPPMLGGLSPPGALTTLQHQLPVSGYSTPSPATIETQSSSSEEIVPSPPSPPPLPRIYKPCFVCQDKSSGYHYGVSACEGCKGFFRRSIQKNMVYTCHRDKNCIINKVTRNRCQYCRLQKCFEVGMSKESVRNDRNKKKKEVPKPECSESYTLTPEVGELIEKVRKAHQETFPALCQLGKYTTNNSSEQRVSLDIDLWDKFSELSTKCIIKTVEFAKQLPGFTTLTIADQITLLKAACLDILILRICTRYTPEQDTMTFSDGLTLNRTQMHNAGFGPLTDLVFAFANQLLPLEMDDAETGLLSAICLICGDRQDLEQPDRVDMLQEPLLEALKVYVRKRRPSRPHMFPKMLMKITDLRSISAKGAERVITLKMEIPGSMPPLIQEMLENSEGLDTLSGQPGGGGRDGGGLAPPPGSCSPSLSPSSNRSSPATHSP
# Method in brief: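 Reporter transcripts from a DR5-regulated unit, measured via RT-PCR plus capillary electrophoresis, reflect endogenous RAR activity in transiently transfected human HepG2 liver cells. Exposure lasted 24 h; gain or loss of signal scored against DMSO.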
# [9] = biological target: Transcription factor E2F1 (Homo sapiens) (UniProt Q01094); test: ATG_E2F_CIS: Attagene CIS-FACTORIAL HepG2 Assay for human E2F Transcription Factor 1 (AID 2282935); settings: HepG2 Attagene cis-reporter, E2F reporter RNA transcripts; actives raise or lower the signal
# Sequence of Transcription factor E2F1 (Homo sapiens) (Q01094 whole entry, looked up): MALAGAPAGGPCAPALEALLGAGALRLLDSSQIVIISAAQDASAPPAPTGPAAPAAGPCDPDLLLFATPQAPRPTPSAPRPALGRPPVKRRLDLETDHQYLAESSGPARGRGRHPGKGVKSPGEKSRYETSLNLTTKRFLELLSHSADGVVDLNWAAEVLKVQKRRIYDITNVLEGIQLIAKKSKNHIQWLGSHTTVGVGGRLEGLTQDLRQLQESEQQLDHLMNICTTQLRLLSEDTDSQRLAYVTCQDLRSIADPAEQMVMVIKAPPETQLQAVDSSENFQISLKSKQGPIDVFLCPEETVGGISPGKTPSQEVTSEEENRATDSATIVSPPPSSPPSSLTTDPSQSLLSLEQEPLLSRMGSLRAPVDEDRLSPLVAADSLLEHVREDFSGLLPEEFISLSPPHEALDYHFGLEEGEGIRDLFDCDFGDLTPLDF
# Method in brief: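 Total RNA from 24 h-treated, reporter-transfected HepG2 cells undergoes DNase I treatment, oligo(dT) reverse transcription, PCR and 6-FAM primer extension before capillary electrophoresis.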
# [10] = ATG_E_Box_CIS: Attagene CIS-FACTORIAL HepG2 Assay for human Enhancer Box (E-box) (AID 2282936); settings: HepG2 E-box cis-reporter transcription, actives raise or lower the signal
# Method in brief: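 DMSO served as negative control and baseline for bidirectional fitting. Human hepatoma HepG2 cells, transiently transfected with cis-reporter constructs, were dosed 24 h; reporter mRNA read by RT-PCR and capillary electrophoresis.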
# [11] = ATG_M_61_CIS: Attagene CIS-FACTORIAL HepG2 Assay for M61 Transcription Factor (Internal Marker) (AID 2282937); settings: HepG2 Attagene CIS-FACTORIAL M61 internal marker reporter; actives raise or lower the signal
# Method in brief: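 Human liver HepG2, transient MRTU transfection (cis promoter elements), 24 h compound. Total RNA → oligo(dT) RT → PCR → FAM label → HpaI → CE. Internal background marker; bidirectional fitting, DMSO = baseline.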
# [12] = ATG_EGR_CIS: Attagene CIS-FACTORIAL HepG2 Assay for human Early Growth Response 1 (EGR1) (AID 2282938); settings: HepG2 Attagene CIS-FACTORIAL EGR reporter mRNA; actives raise or lower the signal
# Method in brief: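 Transient transfection of human HepG2 with multiple cis-regulated reporter units, chemical exposure 24 h, total RNA isolated. Reverse transcription, PCR, fluorescent labelling and capillary electrophoresis quantify reporter transcripts; activity fitted bidirectionally against DMSO.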
# [13] = ATG_M_19_CIS: Attagene CIS-FACTORIAL HepG2 Assay for M19 Transcription Factor (Internal Marker) (AID 2282939); settings: HepG2 Attagene CIS-FACTORIAL M19 internal marker reporter; actives raise or lower the signal
# Method in brief: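 Transfect HepG2 with MRTU reporter library → dose chemical, 24 h → isolate total RNA, reverse-transcribe with oligo(dT) → PCR, 6-FAM label, HpaI cut (2 h, 37 C) → capillary electrophoresis. Bidirectional fit vs DMSO.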
# [14] = ATG_Ets_CIS: Attagene CIS-FACTORIAL HepG2 Assay for human Erythroblast Transformation Specific (ETS) (AID 2282941); settings: HepG2 ETS cis-reporter transcription, actives raise or lower the signal
# Method in brief: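 Human HepG2 hepatoma cells were transiently transfected with promoter-driven reporter constructs and treated for 24 hours. Reporter transcripts were quantified by RT-PCR with fluorescent primer extension; bidirectional curve fitting used DMSO as reference.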
# [15] = biological target: Hepatocyte nuclear factor 3-beta (Homo sapiens) (UniProt Q9Y261); test: ATG_FoxA2_CIS: Attagene CIS-FACTORIAL HepG2 Assay for human Forkhead box A2 (FOXA2) (AID 2282942); settings: HepG2 cis-reporter transcription factor activity, 24 h; actives raise or lower the signal
# Sequence of Hepatocyte nuclear factor 3-beta (Homo sapiens) (Q9Y261 whole entry, looked up): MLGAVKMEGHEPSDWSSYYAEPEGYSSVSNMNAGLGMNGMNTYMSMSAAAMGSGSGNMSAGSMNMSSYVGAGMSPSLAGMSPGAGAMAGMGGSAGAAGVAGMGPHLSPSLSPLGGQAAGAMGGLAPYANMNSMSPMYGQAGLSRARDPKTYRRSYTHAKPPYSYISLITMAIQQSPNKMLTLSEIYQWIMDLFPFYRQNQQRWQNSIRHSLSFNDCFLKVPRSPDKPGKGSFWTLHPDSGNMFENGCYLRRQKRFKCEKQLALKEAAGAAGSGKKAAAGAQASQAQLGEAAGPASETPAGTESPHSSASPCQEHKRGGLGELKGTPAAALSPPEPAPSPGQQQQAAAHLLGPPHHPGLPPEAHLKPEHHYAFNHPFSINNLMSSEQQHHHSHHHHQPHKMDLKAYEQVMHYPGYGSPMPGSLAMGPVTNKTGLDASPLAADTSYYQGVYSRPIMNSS
# Method in brief: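 Transient MRTU transfection of HepG2 liver cells; 24 h treatment; total RNA → oligo(dT) RT → PCR → FAM primer extension → HpaI cut → CE. Bidirectional fit vs DMSO.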
# [16] = ATG_FoxO_CIS: Attagene CIS-FACTORIAL HepG2 Assay for human Forkhead box O (FoxO) (AID 2282943); settings: HepG2 Attagene cis-reporter, FoxO element, mRNA; actives raise or lower the signal
# Method in brief: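 Endogenous transcription factor activity read from multiplexed cis-promoter reporter transcripts in transiently transfected HepG2, 24 h after dosing. Reporter RNA measured via RT-PCR plus capillary electrophoresis of FAM-labeled products; gain or loss relative to DMSO.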
# [17] = ATG_GATA_CIS: Attagene CIS-FACTORIAL HepG2 Assay for human GATA Binding Protein (AID 2282944); settings: HepG2 GATA cis-element reporter, Attagene multiplex mRNA; actives raise or lower the signal
# Method in brief: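 Transient MRTU transfection, HepG2, 24 h compound exposure. Total RNA → oligo(dT) RT → PCR → 6-FAM primer extension → HpaI cut → CE. Bidirectional fit vs DMSO.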
# [18] = ATG_GLI_CIS: Attagene CIS-FACTORIAL HepG2 Assay for human Zinc Finger Protein GLI1 (AID 2282945); settings: HepG2, Attagene cis-factorial reporter mRNA, GLI element; actives raise or lower the signal
# Method in brief: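 Bidirectional curve fits relative to DMSO, using reporter mRNA levels from RT-PCR plus capillary electrophoresis. Cells were HepG2 transiently carrying cis-regulated reporter constructs, harvested 24 h after dosing.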
# [19] = ATG_ERE_CIS: Attagene CIS-FACTORIAL HepG2 Assay for Estrogen Response Element (ERE) (AID 2282940); settings: HepG2 ERE cis-reporter, Attagene RNA transcript; actives raise or lower the signal
# Method in brief: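 Transient MRTU transfection of human HepG2; cis-element promoters; 24 h dosing; total RNA → RT (oligo dT) → PCR → 6-FAM primer extension → HpaI digest → CE fluorescence. Bidirectional fit, DMSO baseline.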
smiles,measurement,setting,value
CO[C@H]1/C=C/O[C@@]2(C)Oc3c(C)c(O)c4c(O)c(c(/C=N/N5CCN(C)CC5)c(O)c4c3C2=O)NC(=O)/C(C)=C\C=C\[C@H](C)[C@H](O)[C@@H](C)[C@@H](O)[C@@H](C)[C@H](OC(C)=O)[C@@H]1C,outcome,[1],inactive
same,outcome,[2],inactive
same,outcome,[3],inactive
same,AC50,[4],37.4 µM (active)
same,outcome,[4],inactive
same,outcome,[5],inactive
same,outcome,[6],inactive
same,outcome,[7],inactive
same,outcome,[8],inactive
same,outcome,[9],inactive
same,outcome,[10],inactive
same,outcome,[11],inactive
same,outcome,[12],inactive
same,outcome,[13],inactive
same,outcome,[14],inactive
same,outcome,[15],inactive
same,outcome,[16],inactive
same,outcome,[17],inactive
same,outcome,[18],inactive
CCN(Cc1cccnc1)C(=O)c1cccc(Cl)c1[C@]1(C)C(=O)N(Cc2ccc(OC)cc2OC)c2ccc(Cl)cc21,outcome,[1],inactive
same,AC50,[2],8.21 µM (active)
same,AC50,[3],7.45 µM (active)
same,AC50,[4],1.75 µM (active)
same,AC50,[5],10.3 µM (active)
same,outcome,[6],inactive
same,outcome,[7],inactive
same,AC50,[9],7.42 µM (active)
same,outcome,[10],inactive
same,outcome,[11],inactive
same,AC50,[12],3.83 µM (active)
same,outcome,[19],inactive
same,outcome,[14],inactive
same,outcome,[15],inactive
same,outcome,[16],inactive
same,outcome,[17],inactive
same,outcome,[18],inactive
O=c1ccc2ccccc2o1,outcome,[1],inactive
same,outcome,[2],inactive
same,outcome,[3],inactive
same,outcome,[4],inactive
same,outcome,[5],inactive
same,outcome,[6],inactive
same,outcome,[7],inactive
same,outcome,[9],inactive
same,outcome,[10],inactive
same,outcome,[11],inactive
same,outcome,[12],inactive
same,outcome,[13],inactive
same,outcome,[19],inactive
same,outcome,[14],inactive
same,outcome,[15],inactive
same,outcome,[16],inactive
same,outcome,[17],inactive
same,outcome,[18],inactive
OC12N=C(c3ccccc3)SC1Cc1cc(Cl)ccc12 (stereo not given),outcome,[1],inactive
same,outcome,[2],inactive
same,outcome,[3],inactive
same,AC50,[4],2.32 µM (active)
same,AC50,[5],3.8 µM (active)
same,outcome,[6],inactive
same,outcome,[7],inactive
same,outcome,[8],inactive
same,outcome,[9],inactive
same,outcome,[10],inactive
same,outcome,[11],inactive
same,outcome,[12],inactive
same,AC50,[19],1.16 µM (active)
same,outcome,[14],inactive
same,outcome,[15],inactive
same,outcome,[16],inactive
same,outcome,[17],inactive
same,outcome,[18],inactive
Clc1cc(Cl)c2c(c1)N=C1CCCCCN1C2,outcome,[1],inactive
same,outcome,[2],inactive
same,AC50,[3],78.1 µM (active)
same,outcome,[4],inactive
same,outcome,[5],inactive
same,outcome,[6],inactive
same,outcome,[7],inactive
same,outcome,[8],inactive
same,outcome,[9],inactive
same,AC50,[10],50 µM (active)
same,outcome,[11],inactive
same,outcome,[12],inactive
same,outcome,[13],inactive
same,outcome,[19],inactive
same,outcome,[14],inactive
same,outcome,[15],inactive
same,outcome,[16],inactive
same,outcome,[17],inactive
same,outcome,[18],inactive
CC/C(=C(/CC)c1ccc(O)cc1)c1ccc(O)cc1,outcome,[1],inactive
same,AC50,[2],18 µM (active) and 15.4 µM (active)
same,outcome,[2],inactive
same,AC50,[3],7.89 µM (active) [middle of 4 runs]
same,outcome,[3],inactive
same,AC50,[5],13.8 µM (active) and 11.1 µM (active) and 14.4 µM (active)
same,outcome,[5],inactive
same,outcome,[6],inactive
same,outcome,[7],inactive
same,outcome,[9],inactive
same,outcome,[10],inactive
same,outcome,[11],inactive
same,outcome,[12],inactive
same,outcome,[13],inactive
same,outcome,[14],inactive
same,outcome,[15],inactive
same,outcome,[16],inactive
same,outcome,[17],inactive
same,outcome,[18],inactive
